Assay results from the supplement of paper PMC8371130.
Counter-ions that a name gives are not always drawn.

System: HL-1
Experiment: relative cell viability (CellTiter-Glo) vs DMSO control (% of DMSO control); higher = more viable cells
How it was run: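 Cell viability was determined from CellTiter-Glo luminescence, expressed relative to vehicle-treated control cells. The cells were HL-1 mouse atrial cardiomyocytes, plated at 1000 cells per well in 384-well plates with compounds at 40, 200, 1000 or 5000 nM in 0.01% DMSO. One day after plating, they underwent 48 h of hypoxia (1% O2) in a hypoxic workstation followed by 24 h of reoxygenation in a normal incubator, or were kept in normoxia for an equal time.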

[1] = oxygen condition: hypoxia 48 h (1% O2) + reoxygenation 24 h, 40 nM
[2] = oxygen condition: hypoxia 48 h (1% O2) + reoxygenation 24 h, 200 nM
[3] = oxygen condition: hypoxia 48 h (1% O2) + reoxygenation 24 h, 1000 nM
[4] = oxygen condition: hypoxia 48 h (1% O2) + reoxygenation 24 h, 5000 nM
[5] = oxygen condition: normoxia 72 h, 40 nM
[6] = oxygen condition: normoxia 72 h, 200 nM
[7] = oxygen condition: normoxia 72 h, 1000 nM
[8] = oxygen condition: normoxia 72 h, 5000 nM

SMILES	relative cell viability [1]	relative cell viability [2]	relative cell viability [3]	relative cell viability [4]	relative cell viability [5]	relative cell viability [6]	relative cell viability [7]	relative cell viability [8]
CC[C@@H](C(N)=O)N1CCCC1=O [Levetiracetam]	113	109	118	113	109	113	116	117
CN1[C@@H]2CC[C@H]1C[C@@H](OC(=O)[C@H](CO)c1ccccc1)C2 [Hyoscyamine]	104	103	109	106	109	101	114	116
CCC1(c2ccc(N)cc2)CCC(=O)NC1=O (stereo unspecified) [Aminoglutethimide]	104	99.3	89.1	72.3	99.4	93.8	92.1	66.7
N.N.[Cl][Pt][Cl] [Cisplatin]	91.6	77.8	80.1	111	82.7	80.6	89.5	110
C#C[C@]1(O)C=C[C@H]2[C@@H]3CCC4=CC(=O)CC[C@@H]4[C@H]3CC[C@@]21CC [Gestodene]	102	100	109	107	111	103	105	106
O=P1(N(CCCl)CCCl)NCCCO1 (stereo unspecified) [Cyclophosphamide monohydrate]	100	94.2	97.1	108	104	97	106	111
O=C(O)c1nn(Cc2ccc(Cl)cc2Cl)c2ccccc12 [Lonidamine]	104	105	109	111	111	102	122	112
O=C(O[C@H]1C[C@H]2CC[C@@H](C1)[N+]21CCCC1)C(O)(c1ccccc1)c1ccccc1 [Trospium chloride]	95	98.6	90.1	105	103	95.1	95.8	101
CCOC(=O)c1cncn1[C@H](C)c1ccccc1 [Etomidate]	101	107	118	115	104	109	104	109
C[C@@H]1O[C@@H](O[C@H]2C[C@@H](O)[C@]3(CO)[C@H]4[C@H](O)C[C@]5(C)[C@@H](C6=CC(=O)OC6)CC[C@]5(O)[C@@H]4CC[C@]3(O)C2)[C@H](O)[C@H](O)[C@H]1O [Ouabain]	101	103	95.3	115	105	105	98.8	124
O=P1(NCCCl)OCCCN1CCCl (stereo unspecified) [Ifosfamide]	110	117	124	109	103	101	117	112
Cc1cccc([C@H](C)c2c[nH]cn2)c1C [Dexmedetomidine HCl]	111	107	102	89.4	106	96.7	98.5	99.5
OC(c1ccccc1)(c1ccccc1)C1CCNCC1 [Azacyclonol]	104	104	106	108	108	101	104	115
CCC1(c2cccc(O)c2)CCCCN(C)C1 (stereo unspecified) [Meptazinol HCl]	97.8	103	103	109	97.7	98.3	102	108
Cc1cccc([C@H](C)c2c[nH]cn2)c1C [Dexmedetomidine]	112	105	106	107	107	104	118	116
CCN(C)C(=O)Oc1cccc([C@H](C)N(C)C)c1 [Rivastigmine tartrate]	105	102	110	109	99.9	106	108	105
CN1C(=O)COc2c(C(=O)NC3CN4CCC3CC4)cc(Cl)cc21 (stereo unspecified) [Azasetron HCl]	98.7	97.9	105	106	94.8	98.3	110	107
CN(C)C(=O)Oc1ccc[n+](C)c1 [Pyridostigmine Bromide]	98.7	104	103	103	92.1	104	95.5	100
C[N+](C)(C)CCCCCCCCCC[N+](C)(C)C [Decamethonium bromide]	106	103	107	112	107	103	106	117
CN(C)C(=O)Oc1cccc([N+](C)(C)C)c1 [Neostigmine bromide]	106	100	97.4	113	101	105	103	109
C/C=C(\C)C(=O)N[C@@H](c1ccccc1)[C@@H](O)C(=O)O[C@H]1C[C@@]2(O)[C@@H](OC(=O)c3ccccc3)[C@@H]3[C@]4(OC(C)=O)CO[C@@H]4C[C@H](O)[C@@]3(C)C(=O)[C@H](OC(C)=O)C(=C1C)C2(C)C [Cephalomannine]	24.9	28	23.6	28	21.5	21.7	20.2	25.3
CCCN1C[C@H](CSC)C[C@@H]2c3cccc4[nH]cc(c34)C[C@H]21 [Pergolide mesylate]	103	100	106	109	105	102	110	120
CC(=O)O[C@@]12CO[C@@H]1C[C@H](O)[C@@]1(C)C(=O)[C@H](O)C3=C(C)[C@@H](O)C[C@@](O)([C@@H](OC(=O)c4ccccc4)[C@H]21)C3(C)C	86.6	102	105	113	105	105	103	124
O=C(O[C@H]1C[N+]2(CCCOc3ccccc3)CCC1CC2)C(O)(c1cccs1)c1cccs1 [Aclidinium Bromide]	104	108	108	110	103	115	106	121
C[C@]12CC[C@H](O)CC1=CC[C@@H]1[C@@H]2CC[C@]2(C)C(=O)CC[C@@H]12 [Dehydroepiandrosterone]	102	94	96.2	111	95.4	95.8	93.8	111
C=C1C[C@@H]2[C@H](CC[C@]3(C)C(=O)CC[C@@H]23)[C@@]2(C)C=CC(=O)C=C12 [Exemestane]	108	98.9	107	105	107	106	124	112
COC(=O)C1=CCCN(C)C1 [Arecoline]	105	108	106	111	109	112	109	111
